The text below walks through data of PubChem BioAssay (NCI).

Holding throughout (assay): NCI-60 one-dose screen, 48 h (100 = growth as untreated, 0 = no growth, -100 = all killed)
Common to all, as to conditions: 10 µM unless noted

In assay [1] the test system is SR leukemia.
The subject of assay [2] is RPMI-8226 leukemia.
In assay [3] the test system is OVCAR-8 ovarian.
Assay [4] concerns OVCAR-5 ovarian.
For assay [5], the system named is OVCAR-4 ovarian.
For assay [6], the system named is IGROV1 ovarian.
For assay [7], the system named is OVCAR-3 ovarian.
For assay [8], the system named is HS 578T breast.
For assay [9], the system named is NCI/ADR-RES ovarian.
The subject of assay [10] is SK-OV-3 ovarian.

The panel holds about 83,000 compounds, 20% with a hit somewhere; the sample as a whole holds those more often.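 Plates (96-well) were seeded with cells, treated with compound at one concentration, and incubated for 48 hours before percent growth was determined.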 Unmarked numbers belong to inactive results. Calls of active or inactive are those of the source. The calls were made as follows: active = growth percent below 10; inactive = the rest.

In the case of `CCCCCN1C=C/C(=C\C(=O)N(C)c2ccc(Oc3ccccc3)cc2)c2ccccc21`, the growth in [1] was 82.1%; in assay [2], 68.6%; in assay [3], 80.3%; in [4] it was 92.9%; in [5] it was 58.3%; in [6], 58.1%. The growth was 83.6% in [7], 99.5% in [8] and 100% in assay [9].
With `Cc1cccc(C)c1N=c1oc2ccc(Cl)cc2nc1-c1ccccc1O`, the growth is 51.9% in [1]; 82.9% in assay [2]; 91.4% in [3]; 81.3% in [4]; 78.4% in assay [5]; 92.8% in [10]. The growth in assay [6] was 88.3%; in [8] it was 84.3%; in [9], 86.4%.
Turning to `O=C(Cn1c[n+](CC(=O)c2ccc([N+](=O)[O-])cc2)c2ccccc21)Nc1cccc2cccnc12`, the growth is 61.8% in assay [1]; 10.2% in [2]; 93.2% in assay [3]; 93.9% in assay [4]; 20.4% in assay [5]; 109% in assay [10]. In addition, the growth in [6] is 71.1%; in assay [8], 74.6%; in [9], 102%.
On to `CCSCC1CC(O)(c2ccccc2)CC(c2ccc(F)cc2)O1` (stereo unspecified), for which the growth in [1] was -22% (active); in assay [2] it was 8.79% (active); in [3], 21.3%; in [4], 86.6%; in [5], 24.5%; in [6] it was 48.5%. Besides, the growth in assay [7] was -13% (active); in [8], -14.8% (active); in [9] it was 24.6%.
With `COc1ccc(/C=C/c2nc(Nc3ccc(Cl)cc3)c3ccccc3n2)cc1`, the growth was -3.22% (active) in assay [1]; 52.9% in [2]; 61.4% in assay [3]; 73.2% in assay [4]; 60.2% in [5]; 83.6% in assay [10]. For the same molecule, the growth is 75.9% in assay [6], 70.5% in assay [8] and 65.7% in assay [9].
Regarding `COC(=O)C1=C(C(=O)ON)[C@@H]2C=C[C@@]1([C@@H](Cc1ccccc1)Nc1ccccc1)O2`, the growth in [1] was 8.17% (active); in assay [2], 21.7%; in assay [3] it was 92.8%; in assay [4], 89%; in assay [5], 79.9%; in assay [10], 107%. Further, the growth in assay [6] was 85.6%; in assay [8], 109%; in assay [9], 89.8%.
As to `OCc1cnc2ccccc2c1NC1CCCCCC1`, the growth in [1] is 91.4%; in assay [2] it was 75%; in [3], 84.7%; in [4], 100%; in assay [5], 86.3%; in [10] it was 97.7%. For the same molecule, the growth in assay [6] was 95.5%; in assay [8], 90.5%; in assay [9], 57.5%.
For the molecule `Nc1c(S(=O)(=O)O)cc2c3c(cccc13)C(=O)OC2=O`, the growth is 114% in assay [1]; 106% in [2]; 97.6% in assay [3]; 118% in assay [4]; 94% in assay [5]; 110% in [10]. The growth in assay [6] was 63.7%; in assay [8], 99.2%; in [9], 93.8%.
`COc1cccc(-c2nc3occn3c2-c2ccnc(NCCNS(=O)(=O)c3ccc(C(F)(F)F)cc3)n2)c1`: the growth in assay [1] was 96.6%; in [2] it was 69.2%; in assay [3], 90.8%; in assay [4], 116%; in assay [5], 83.7%; in assay [6], 80.6%. Further, the growth in assay [7] is 96.7%; in assay [8], -23.5% (active); in [9] it was 99.4%.
Consider `N#CC1C(C#N)C(C(=O)c2ccc(Br)cc2)N2c3ccccc3C=CC12` (stereo unspecified), for which the growth in [1] is 34.9%; in assay [2], 94.1%; in assay [3] it was 90.9%; in assay [4], 55.2%; in [5], 43.7%; in [6], 39.7%. Also, the growth in assay [7] was 75.5%; in assay [8], 77.6%; in assay [9], 64.1%.
`COC(=O)C1=C(C(=O)ON)C2C=CC1(C(Cc1ccccc1)Nc1ccccc1)O2` (stereo unspecified): the growth was 4.9% (active) in [1]; 11.8% in assay [2]; 91.2% in [3]; 105% in assay [4]; 69% in assay [5]; 104% in [10]. For the same molecule, the growth was 75.9% in assay [6], 108% in assay [8] and 94.6% in assay [9].
Regarding `N#CC1=C(N)Oc2c(cnn2-c2ccc([N+](=O)[O-])cc2[N+](=O)[O-])C1c1ccccc1` (stereo unspecified), the growth in assay [1] is 98.2%; in assay [2], 92.5%; in assay [3] it was 101%; in [4], 99.1%; in assay [5], 109%; in [6] it was 100%. Besides, the growth was 112% in assay [7], 89% in [8] and 101% in [9].
For `C=CC(=O)N[C@@H](/C=C/C(=O)OCC)Cc1ccc(-c2cc(Cl)cc(Cl)c2)cc1`, the growth in [1] was 7.26% (active); in [2] it was -2.44% (active); in [3], 16.8%; in [4], 55.8%; in assay [5] it was 10.7%; in assay [10], 26.7%. In addition, the growth in [6] was 36.2%; in assay [8], 40.3%; in [9] it was 8.7% (active).
On to `Cc1cccc(NC(=O)Nc2ccc(-n3cnc4cc(-c5ccc(O)cc5)ccc43)cc2)c1`, for which the growth is 19.7% in assay [1]; 12.4% in assay [2]; 17.6% in [3]; 76.8% in [4]; 27.4% in assay [5]; 33.2% in assay [6]. For the same molecule, the values for the growth in assay [7], in [8] and in assay [9] were 20.4%, 82% and 39.5%, respectively.
